Only some compounds are listed: those with a hit (about 0.28% of all), similar ones and a draw of the others.
hcGAS lum: inhibitors of human cGAS. inhibition, % at 12.5 µM. hit rate 0.081% among 290,000. recombinant h-cGAS, ATP depletion, Kinase-Glo luminescence. Q8N884. AID 1259398
mcGAS inh: mouse cGAS inhibition by luminescence | Q8C6L5 | recombinant cGAS, Kinase-Glo ATP depletion luminescence | inhibition, % at 12.5 µM | hit rate 0.15% among 160,000 | AID 1259399
Target sequence (Q8C6L5 whole entry, looked up): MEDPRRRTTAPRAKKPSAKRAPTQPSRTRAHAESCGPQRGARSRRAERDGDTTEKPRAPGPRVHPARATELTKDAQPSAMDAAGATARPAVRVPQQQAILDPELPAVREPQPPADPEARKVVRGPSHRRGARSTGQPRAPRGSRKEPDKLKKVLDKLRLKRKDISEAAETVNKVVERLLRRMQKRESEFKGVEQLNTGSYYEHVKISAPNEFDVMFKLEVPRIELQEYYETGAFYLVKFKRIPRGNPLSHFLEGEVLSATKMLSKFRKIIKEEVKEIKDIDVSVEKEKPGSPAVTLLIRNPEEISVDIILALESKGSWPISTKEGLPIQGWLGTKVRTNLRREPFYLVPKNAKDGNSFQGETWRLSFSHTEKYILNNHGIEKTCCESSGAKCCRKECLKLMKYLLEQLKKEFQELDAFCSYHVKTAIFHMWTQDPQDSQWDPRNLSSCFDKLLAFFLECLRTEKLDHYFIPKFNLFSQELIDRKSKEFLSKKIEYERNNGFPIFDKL
NPYLR7 agonist: activates Aedes aegypti NPYLR7 receptor. HEK293T NPYLR7/Galpha15, GCaMP6s calcium fluorescence. activation, % at 10 µM. hit rate 0.15% among 270,000; in the data active = activation above about 40%
Of the large screens only hits and unclear results are named; the others gave an inactive call; ! = repeats disagree. Cut-off read from the data, not from the text of the source, unless noted: active = inhibition above about 40%; inactive = the rest.

CC(=O)Nc1sc2c(c1-c1nc3ccccc3s1)CCN(C(C)C)C2	hcGAS lum 78, mcGAS inh 104
COc1ccc(Cn2cnc3cnc(-c4cc(OC)c(OC)c(OC)c4)cc32)cc1OC	none
COc1ccc(NC(=O)NC2CC3CC2C2CCCC32)cn1 (stereo unspecified)	none
CC(=O)Nc1cccc(C(=O)CSc2nnc(Cn3ccc(=O)[nH]c3=O)o2)c1	none
CN(Cc1ccc(S(C)=O)cc1)C(=O)c1cc(F)ccc1F (stereo unspecified)	none
COc1ccc(OC)c(-c2nnc3ccc(OCCNC(=O)Nc4ccccc4)nn23)c1	none
COc1cc(/C=C/c2nc3ccccc3o2)cc(Cl)c1O	NPYLR7 agonist 334
COCCCNCc1c(-c2ccccc2)noc1N1CCc2ccccc2C1	none (no result: mcGAS inh)
O=C(O)c1ccccc1OP(=O)(O)O	mcGAS inh 61
CCCc1[nH]n(C)c(=O)c1C1=C(N(C)Cc2ccccc2)C(=O)N(CC(C)C)C1=O	none
COC(=O)c1nc2n(n1)-c1ccccc1S(=O)(=O)N2	hcGAS lum 57 (no result: mcGAS inh)
COc1ccc(OC)c(CCNc2nc3cnc(-c4ccc(Cl)cc4)cc3n2C)c1	NPYLR7 agonist 83
Cc1cc(O)c(CN2CCN(CCO)CC2)c2c1C(=O)/C(=C/c1cc3ccccc3o1)O2	NPYLR7 agonist 80
CN(Cc1cnn(-c2ccc(F)cc2)c1)Cc1nc(CC2CC2)no1	none
COc1ccc(C(C)NS(=O)(=O)c2ccc(Cl)cc2C(F)(F)F)cc1F (stereo unspecified)	NPYLR7 agonist 107.5 (no result: mcGAS inh)
Cc1nc(=O)c(-c2ccccc2)c(C)n1-c1ccccc1	none (no result: mcGAS inh)
NC(=O)NN=Cc1cc(Br)cc(Br)c1O	none (no result: mcGAS inh)
COc1ccc(-c2cccc(-c3ccc(NC(=O)c4oc5ccccc5c4C)cc3)n2)cc1	NPYLR7 agonist 43
O=C(NCc1nnc(SCC(=O)N2CCc3ccccc32)n1-c1cccc(C(F)(F)F)c1)c1ccc(S(=O)(=O)N2CCCC2)cc1	none
Cc1c(C(=O)N2CC(C)CC(C)C2)cnc2c(-c3ccc(C(C)C)cc3)cnn12 (stereo unspecified)	none
Cc1ccc(C)c(C2C(C#N)C(=N)SC(=N)C2C#N)c1 (stereo unspecified)	NPYLR7 agonist 120 (no result: mcGAS inh)
CSCCC(C(=O)O)N1C(=O)/C(=C/c2ccc(C)cc2)SC1=S (stereo unspecified)	none
O=C(CCCc1cccs1)N1CCCC(CNS(=O)(=O)c2cccs2)C1 (stereo unspecified)	none (no result: mcGAS inh)
Cc1ccc(CN2CCCC(CCN)C2)cc1C (stereo unspecified)	none
Cc1cc(C(C)(C)C)c([N+](=O)[O-])c2c1CC2(C)C	none (no result: mcGAS inh)
Nc1ncnc2c1ncn2[C@@H]1O[C@H](CO)[C@H](O)C1O (stereo partly specified)	NPYLR7 agonist 96
COc1cc([N+](=O)[O-])ccc1-c1ccc(/C=C2/NC(=S)NC2=O)o1	none
O=C1c2ccc(-c3nc4ccccc4c(=O)o3)cc2C(=O)N1c1ccc(Br)cc1	none
Cc1cc(C(=O)N2CCCC(O)(CO)CC2)c(-c2ccccc2)o1 (stereo unspecified)	none (no result: mcGAS inh)
O=C1NC(=NS(=O)(=O)c2ccccc2)SC1=Cc1cc([N+](=O)[O-])ccc1O	mcGAS inh 75, NPYLR7 agonist 61
O=C(NCCCO)c1c(O)c2ccccc2[nH]c1=O	none (no result: mcGAS inh)
CCC(C)[n+]1c(C)cc(C=C2Sc3ccccc3N2C)cc1C (stereo unspecified)	NPYLR7 agonist 173 (no result: mcGAS inh)
Cc1ccc(-c2nnc(NC(=O)C3CCCN3C(=O)Nc3c(C(C)C)cccc3C(C)C)s2)cc1 (stereo unspecified)	none
CN(CCCc1cnn(C)c1)C(=O)[C@@H]1CCCCN1	none (no result: mcGAS inh)
CCOc1ccc(-n2nnnc2CNS(=O)(=O)c2ccccc2C(F)(F)F)cc1	none
O=C(O)c1ccccc1OCCC1CCCCC1	none
O=c1[nH]c2n[nH]c(=S)n2c2c1CCCC2	hcGAS lum 50.9 (no result: mcGAS inh)
COc1ccc2c(C)nc(N=C(N)N)nc2c1	NPYLR7 agonist 59 (no result: mcGAS inh)
COC(=O)C1CCN(S(=O)(=O)c2c(F)cc(F)cc2Br)CC1	NPYLR7 agonist 88.3 (no result: mcGAS inh)
CN1C(=C2C(=O)CC(C)(C)CC2=O)Sc2ccccc21	none (no result: mcGAS inh)
CC(c1ccccc1)N1CCN(C(=O)Nc2ccc(F)c(F)c2F)CC1 (stereo unspecified)	none
COc1cc(NC(=O)N2CC(=O)N3CCc4c(F)cccc4C3C2)cc(OC)c1OC (stereo unspecified)	NPYLR7 agonist 43
CCOC(=O)c1cc(C(C)(C)C)n(C2CCN(C(=O)COC)CC2)n1	none
O=C(NNc1nc(-c2ccccc2)c2cc(Br)ccc2n1)c1ccc(F)cc1	none
OCC1OC(Oc2ccccc2Cl)C(O)C(O)C1O (stereo unspecified)	none
CC(C)S(=O)(=O)Oc1ccc(CN(C(=O)c2cccc(F)c2)C2CC2)cc1	none
O=C(CCc1ccccc1Br)NCC1CCCC(O)C1 (stereo unspecified)	none (no result: mcGAS inh)
Cc1ccc(N2CCn3c2nnc(C(=O)NCCCn2ccnc2)c3=O)cc1	none
COc1ccc(C2=NN(C(C)=O)C(c3nc4ccccc4[nH]3)C2)cc1 (stereo unspecified)	none
O=S(=O)(c1cccc(Cl)c1Cl)N1CCN(CCCOC(c2ccc(Cl)cc2)c2ccc(Cl)cc2)CC1	none
O=C1NN=C(c2ccccc2)C/C1=N/Nc1ncnc2ccccc12	none
CNc1nc(NCc2ccccc2)c2sccc2n1	none (no result: mcGAS inh)
CN1C(=CC=C2C(=O)CC(C)(C)CC2=O)C(C)(C)c2ccccc21	NPYLR7 agonist 298 (no result: mcGAS inh)
Cc1csc(N2C(=N)SC(c3ccccc3)C2=O)n1 (stereo unspecified)	none
O=c1oc2c(CN3CCN(CCO)CC3)c(O)ccc2cc1-c1ccccc1	none
COc1cccc(CCC(=O)N2CCc3c(CN4CCCC4)cccc32)c1OC	none (no result: mcGAS inh)
C=CCN1C=CC(=CC=C(C#N)C#N)C=C1	NPYLR7 agonist 72 (no result: mcGAS inh)
Cc1cccc(Oc2cnn(-c3ccccc3Cl)c(=O)c2Nc2cccc(C(=O)N3CCCC3)c2)c1	none
Cc1cc(=O)[nH]c2n[nH]c(=S)n12	none (no result: mcGAS inh)
COc1cc(C(=O)C=Cc2ccc(OC(F)F)cc2)ccc1O	none
Cc1cc(C=C2Sc3ccccc3N2C)cc(C)[n+]1-c1ccccc1	NPYLR7 agonist 76 (no result: mcGAS inh)
CCC1(O)CC(OC2CC(N(C)C)C(OC3CC(O)C(OC4CCC(=O)C(C)O4)C(C)O3)C(C)O2)c2c(cc3c(c2O)C(=O)c2c(O)cccc2C3=O)C1C(=O)OC (stereo unspecified)	hcGAS lum 79 (no result: mcGAS inh)
O=C(c1ccccc1-c1ccc(C(F)(F)F)cc1)N1CCCC(O)C1 (stereo unspecified)	none
CC(=O)Nc1sc2c(c1-c1nc3ccccc3s1)CCN(C(C)=O)C2	none (no result: mcGAS inh)
CC(C)S(=O)(=O)Oc1ccc(CN(Cc2ccco2)C(=O)c2cccc(F)c2)cc1	hcGAS lum 45
COC(=O)C1CCN(S(=O)(=O)c2cc(Br)ccc2Br)CC1	none (no result: mcGAS inh)
CN1CCC2(CC1)CN(C(=O)c1ccccc1-c1ccccc1)CCCN2C	none
O=C1C2OCC(O2)C2C1[C@H]2C(=O)c1ccc(Cl)cc1 (stereo partly specified)	none (no result: mcGAS inh)
COc1cccc(C(=O)NCCNc2cc(N3CCOCC3)nc(C)n2)c1OC	none (no result: mcGAS inh)
O=C(CCl)Nc1nc(-c2ccccc2Cl)cs1	mcGAS inh 60
O=C1/C(=C/c2cc3ccccc3o2)Oc2c1ccc(O)c2CN1CCN(CCO)CC1	NPYLR7 agonist 108
CCC(=O)Nc1sc2c(c1-c1nc3ccccc3s1)CCN(C(C)C)C2	hcGAS lum 80, mcGAS inh 97
Cc1cccnc1-n1c(SCC(=O)NC2CC2)nc2ccccc2c1=O	none (no result: mcGAS inh)
O=C(Nc1ccc(NC2CCCCC2)cc1)c1nccc2ccccc12	none (no result: mcGAS inh)
CCCC[n+]1c(C)cc(C=C2Sc3ccccc3N2C)cc1C	NPYLR7 agonist 198 (no result: mcGAS inh)
CCCc1nc(N2CCN(C(=O)N(C)C)CC2)c2c(C)nn(-c3ccc(F)cc3)c2n1	none
COc1ccccc1N1CCN(c2ccc(NC(=O)Nc3ccc(C(F)(F)F)cc3)cc2C(=O)NCCN2CCOCC2)CC1	none
COCCN(CCC(=O)N1CCN(c2ccccc2F)CC1)c1nc(-c2ccccc2)nc2ccccc12	none

Screening results from PubChem BioAssay.
